Experimental data as given in PubChem BioAssay AID1159580 (chemical genetic matrix, 2015).
Where “and” joins values, the source holds several entries; their conditions need not be identical. Equal entries are not always repeated. The campaign covered roughly 5,500 compounds. About 2,000 (36%) were called active. Another 18% or so got no clear call; they are omitted. Rule as the data show it: active = normalized growth mostly below about 0.91 (no sharp cut-off); inconclusive = no clear call, values can overlap the other calls; inactive = mostly above about 0.92. This is one part of the list.

Test: chemical genetic growth profiling, strain panel (AID 1159580);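 also: tested at 20 µM; growth read once vehicle control cultures reached saturation at 30 °C; 1 = growth at the plate median or of vehicle wells; lower values mean less growth of the strain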
Details: S. cerevisiae deletion strains, growth OD

Measured: normalized growth

CC1(C)C(=O)C=C[C@@]2(C)C1C=C[C@]1(C)C2CC[C@@]2(C)[C@H](c3ccoc3)OC(=O)C3OC321 (some centres not stated)
active: locus YDR137W, strain rgp1, hits give low values 0.663 | locus YDR159W, strain sac3, hits give low values 0.843 | locus YDR392W, strain spt3, hits give low values 0.314 | locus YJL129C, strain trk1, hits give low values 0.867 | locus YLR039C, strain RIC1, hits give low values 0.624 | locus YLR262C, strain YPT6 (second series), hits give low values 0.67 | locus YLR320W, strain mms22, hits give low values 0.838 | locus YLR418C, strain cdc73, hits give low values 0.655 | locus YMR205C, strain PFK2, hits give low values 0.841 | locus YNL071W, strain lat1, hits give low values 0.695 | locus YNL307C, strain MCK1, hits give low values 0.867 | locus YOR184W, strain ser1, hits give low values 0.715
inactive: locus YAL013W, strain DEP1, hits give low values 0.949 | locus YAL021C, strain ccr4, hits give low values 1.02 | locus YAL026C, strain drs2, hits give low values 0.972 | locus YAL030W, strain snc1, hits give low values 0.985 | locus YBL061C, strain skt5, hits give low values 0.974 | locus YBR009C, strain hhf1, hits give low values 0.915 | locus YBR021W, strain FUR4, hits give low values 1.01 | locus YBR023C, strain chs3, hits give low values 0.981 | locus YBR171W, strain sec66, hits give low values 0.971 | locus YBR229C, strain ROT2, hits give low values 0.986 | locus YBR231C, strain swc5, hits give low values 1 | locus YBR279W, strain paf1, hits give low values 0.964 | locus YCL011C, strain gbp2, hits give low values 0.981 | locus YCL016C, strain dcc1, hits give low values 0.98 | locus YCL029C, strain bik1, hits give low values 0.986 | locus YCL061C, strain MRC1, hits give low values 0.971 | locus YCL069W, strain vba3, hits give low values 1 | locus YCR088W, strain abp1, hits give low values 1 | locus YDL005C, strain med2, hits give low values 0.988 | locus YDL035C, strain GPR1, hits give low values 0.979 | locus YDL040C, strain nat1, hits give low values 1 | locus YDL074C, strain BRE1, hits give low values 0.862 | locus YDL101C, strain DUN1, hits give low values 0.957 | locus YDL134C, strain PPH21, hits give low values 0.948 | locus YDL185W, strain tfp1, hits give low values 0.998 | locus YDL192W, strain arf1, hits give low values 0.94 | locus YDR001C, strain nth1, hits give low values 0.991 | locus YDR069C, strain doa4, hits give low values 1 | locus YDR101C, strain arx1, hits give low values 0.978 | locus YDR150W, strain NUM1, hits give low values 0.996 | locus YDR162C, strain NBP2, hits give low values 0.888 | locus YDR195W, strain ref2 1.02 | locus YDR297W, strain sur2, hits give low values 0.985 | locus YDR318W, strain mcm21, hits give low values 0.939 | locus YDR334W, strain swr1, hits give low values 0.983 | locus YDR335W, strain msn5, hits give low values 0.998 | locus YDR388W, hits give low values 0.984 | locus YDR502C, strain sam2, hits give low values 0.948 | locus YEL003W, strain gim4, hits give low values 0.979 | locus YEL037C, strain rad23, hits give low values 0.992 | locus YEL061C, strain CIN8 (second series), hits give low values 0.997 | locus YEL061C, strain CIN8, hits give low values 0.983 | locus YER015W, strain faa2, hits give low values 0.985 | locus YER016W, strain bim1, hits give low values 0.993 | locus YER110C, hits give low values 0.986 | locus YER111C, strain swi4, hits give low values 0.994 | locus YER155C, strain BEM2 (second series), hits give low values 0.894 | locus YER155C, strain BEM2, hits give low values 0.953 | locus YER167W, strain BCK2, hits give low values 0.976 | locus YFR010W, strain ubp6, hits give low values 1 | locus YGL078C, strain dbp3, hits give low values 0.993 | locus YGL086W, strain mad1, hits give low values 0.948 | locus YGL167C, strain pmr1, hits give low values 0.967 | locus YGL173C, strain kem1, hits give low values 0.97 | locus YGL227W, strain vid30, hits give low values 0.991 | locus YGL240W, strain doc1, hits give low values 1.02 | locus YGL248W, strain PDE1, hits give low values 0.974 | locus YGL253W, strain hxk2, hits give low values 0.992 | locus YGR135W, strain pre9, hits give low values 0.953 | locus YGR252W, strain gcn5, hits give low values 0.912 | locus YHR013C, strain ard1, hits give low values 0.916 | locus YHR027C, strain rpn1, hits give low values 0.971 | locus YHR030C, strain SLT2, hits give low values 0.915 | locus YHR079C, strain IRE1 (second series), hits give low values 0.977 | locus YHR079C, strain IRE1, hits give low values 0.943 | locus YHR094C, strain hxt1, hits give low values 0.989 | locus YHR129C, strain ARP1, hits give low values 0.926 | locus YHR142W, strain chs7, hits give low values 0.987 | locus YHR200W, strain rpn10, hits give low values 0.986 | locus YIL066C, strain RNR3, hits give low values 0.897 | locus YIL073C, strain SPO22, hits give low values 0.953 | locus YIL125W, strain kgd1, hits give low values 0.993 | locus YIR030C, strain dcg1, hits give low values 0.98 | locus YJL092W, strain hpr5, hits give low values 0.997 | locus YJL095W, strain BCK1 (second series), hits give low values 0.967 | locus YJL095W, strain BCK1, hits give low values 0.799 and 0.923 | locus YJL115W, strain asf1, hits give low values 1 | locus YJL134W, strain LCB3, hits give low values 0.997 | locus YJL154C, strain vps35, hits give low values 0.995 | locus YJL164C, strain tpk1, hits give low values 0.967 | locus YJL166W, strain qcr8, hits give low values 0.919 | locus YJL168C, strain set2, hits give low values 0.964 | locus YJL187C, strain SWE1 (second series), hits give low values 0.951 | locus YJL187C, strain SWE1, hits give low values 0.987 | locus YJR066W, strain TOR1, hits give low values 0.894 | locus YKL009W, strain mrt4, hits give low values 0.995 | locus YKL068W, hits give low values 0.998 | locus YKL085W, strain MDH1 (second series), hits give low values 0.985 | locus YKL085W, strain MDH1, hits give low values 0.985 | locus YKL160W, strain elf1, hits give low values 0.973 | locus YKL190W, strain CNB1, hits give low values 0.992 | locus YKR001C, strain vps1, hits give low values 0.949 | locus YKR026C, strain gcn3, hits give low values 0.995 | locus YKR091W, strain srl3, hits give low values 0.992 | locus YLL001W, strain dnm1, hits give low values 0.99 | locus YLL026W, hits give low values 0.986 | locus YLL041C, strain sdh2, hits give low values 0.989 | locus YLR027C, strain aat2, hits give low values 0.959 | locus YLR058C, strain SHM2, hits give low values 0.97 | locus YLR102C, strain apc9, hits give low values 0.992 | locus YLR113W, strain HOG1, hits give low values 0.957 | locus YLR221C, strain rsa3, hits give low values 0.959 | locus YLR258W, strain gsy2, hits give low values 0.997 | locus YLR268W, strain sec22, hits give low values 0.911 | locus YLR330W, strain CHS5, hits give low values 0.954 | locus YLR342W, strain FKS1, hits give low values 0.924 | locus YLR357W, strain rsc2, hits give low values 1.03 | locus YLR370C, strain arc18, hits give low values 0.988 | locus YLR371W, strain rom2, hits give low values 0.933 | locus YLR384C, strain iki3, hits give low values 0.99 | locus YML016C, strain PPZ1, hits give low values 0.991 | locus YML032C, strain rad52, hits give low values 0.944 | locus YML120C, strain ndi1, hits give low values 0.994 | locus YML124C, strain tub3, hits give low values 0.983 | locus YMR058W, strain fet3, hits give low values 0.976 | locus YMR078C, strain ctf18, hits give low values 0.956 | locus YMR125W, strain sto1, hits give low values 0.969 | locus YMR129W, hits give low values 0.984 | locus YMR223W, strain ubp8, hits give low values 0.963 | locus YMR231W, strain pep5, hits give low values 0.964 | locus YMR307W, strain GAS1, hits give low values 0.81 | locus YNL067W, strain RPL9B, hits give low values 0.973 | locus YNL183C, strain NPR1, hits give low values 0.921 | locus YNL209W, strain ssb2, hits give low values 0.984 | locus YNL233W, strain BNI4, hits give low values 0.955 | locus YNL248C, strain rpa49, hits give low values 0.978 | locus YNL250W, strain rad50, hits give low values 0.987 | locus YNL271C, strain bni1, hits give low values 0.983 | locus YNL298W, strain CLA4, hits give low values 0.989 | locus YNL322C, strain KRE1 (second series), hits give low values 1.01 | locus YNL322C, strain KRE1, hits give low values 0.983 | locus YNR049C, strain mso1, hits give low values 0.985 | locus YNR052C, strain pop2, hits give low values 0.951 | locus YOL006C, strain TOP1, hits give low values 0.959 | locus YOL012C, strain htz1 0.78 | locus YOL147C, strain pex11, hits give low values 0.961 | locus YOR001W, strain rrp6, hits give low values 0.991 | locus YOR061W, strain CKA2, hits give low values 0.983 | locus YOR069W, strain VPS5, hits give low values 0.992 | locus YOR070C, strain gyp1, hits give low values 0.952 | locus YOR080W, strain dia2, hits give low values 0.992 | locus YOR083W, strain WHI5, hits give low values 0.977 | locus YOR106W, strain vam3, hits give low values 0.972 | locus YOR136W, strain idh2, hits give low values 0.979 | locus YOR144C, strain elg1, hits give low values 0.957 | locus YOR231W, strain MKK1, hits give low values 0.936 | locus YOR265W, strain rbl2, hits give low values 0.986 | locus YOR270C, strain vph1, hits give low values 0.905 | locus YOR290C, strain snf2, hits give low values 0.938 | locus YOR316C, strain cot1, hits give low values 0.983 | locus YPL051W, strain arl3, hits give low values 0.945 | locus YPL078C, strain atp4, hits give low values 0.979 | locus YPL106C, strain sse1, hits give low values 0.942 | locus YPL240C, strain hsp82, hits give low values 0.985 | locus YPL256C, strain CLN2, hits give low values 0.92 | locus YPR119W, strain clb2, hits give low values 0.979 | locus YPR141C, strain kar3, hits give low values 0.977 | locus YPR163C, strain tif3, hits give low values 0.938 | locus YPR167C, strain met16, hits give low values 0.973 | strain wtn01, hits give low values 0.952
